# Screening data deposited in PubChem by Broad Institute.
# PglD inh – PglD (C. jejuni) enzyme inhibition; 0.098% of 360,000 active; AID 602405; inhibition, % at 12.5 µM; purified PglD enzyme, DTNB colorimetric CoA detection; in the data active = inhibition above about 16%, passing the limit was not always enough; inconclusive = no clear call, values can overlap the other calls
# miR122 inh – inhibitors of miR-122 in Huh7 cells | Huh7 miR-122 Renilla luciferase sensor, 48 h; neutral wells = 0, positive control = 100 | activation (reporter increase), % at 12.5 µM | 0.3% of 340,000 active;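 active = mean replicate activation score at least 90 and every replicate individually at or above 90; inconclusive = only one of the two criteria met; inactive = neither criterion met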;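 note: higher luciferase means less miR-122 activity so hits act as miR-122 inhibitors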
# Statin myotox sup – suppression of simvastatin myotoxicity. C2C12 myotubes + simvastatin, ATP luminescence, 48 h; scaled: DMSO 0, geranylgeraniol control 100. rescue of ATP level, % at 7.49 µM. 0.78% of 330,000 active;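 active = mean ATP rescue above about 67%, or every replicate alone reaching that limit, limit read from the data, passing the limit was not always enough; inconclusive = no clear call, values can overlap the other calls; inactive = mean under the limit and some replicate under it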;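 note: myotubes were challenged with 10 µM simvastatin during compound exposure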
# NSD2 HMT inh – blocks human histone methyltransferase NSD2. O96028. NSD2 peptide methylation, AlphaScreen, 120 min. inhibition, % at 12.5 µM. 0.54% of 310,000 active; in the data active = inhibition above about 50%
# Numbers stand for hits; – = inactive; ? = inconclusive; · = no result given; [ ] = dose if it differs, or a comment. Compounds with a hit are over-represented: about 1.2% of the library has one in this group of screens.
SMILES,PglD inh,miR122 inh,Statin myotox sup,NSD2 HMT inh
C[C@@H]1CN([C@@H](C)CO)C(=O)c2cc(NS(=O)(=O)c3ccc(Cl)cc3)ccc2O[C@@H](C)CCCCO[C@H]1CN(C)Cc1ccc(C(=O)O)cc1,–,–,·,·
NC(=O)c1cc(N)ccc1N1CCCC1,–,–,·,51
COc1ccc(-c2noc(Cc3cccs3)n2)cc1,–,–,93,–
CCN(c1ccccc1)S(=O)(=O)c1cnc[nH]1,–,–,88,–
C=CCSc1nnc(CSc2nc3sc4c(c3c(=O)[nH]2)CCCC4)n1-c1ccccc1,–,–,120,·
CCc1ccccc1NC(=O)CCNS(=O)(=O)c1cc(Br)cnc1N,–,–,–,–
C[C@H](CO)N1C[C@H](C)[C@@H](CN(C)Cc2ccc3c(c2)OCO3)Oc2c(NC(=O)Nc3ccccc3)cccc2C1=O,–,95[16.7 µM],–,·
C[C@@H]1CN([C@H](C)CO)C(=O)c2cccc(NC(=O)Nc3ccccc3)c2O[C@H]1CN(C)Cc1ccc(C(=O)Nc2ccccc2N)cc1,–,–,113,·
O=C(Cc1cccnc1)N[C@@H]1CC[C@H](CCn2cc(Cc3ccccc3)nn2)O[C@H]1CO,–,·,–,·
CCCNC(=O)C(=O)c1cccn1-c1ccsc1C(=O)OC,–,–,118.7,–
Cc1[nH]c2ccccc2c(=O)c1SC(F)(F)C(F)C(F)(F)F (configuration not stated),–,–,104,–
C[C@H](CO)N1C[C@H](C)[C@H](CN(C)Cc2ccc3c(c2)OCO3)Oc2c(NS(=O)(=O)c3cn(C)cn3)cccc2C1=O,–,–,–,·
CC(C)OCC(O)CN (configuration not stated),–,–,97,–
COc1ccc(NC(=O)N[C@H]2CC[C@@H](CCn3cc(-c4ccccn4)nn3)O[C@H]2CO)cc1,–,–,–,·
O=c1c2cnn(-c3ccc(F)cc3)c2ncn1Cc1ccccc1,–,–,158.0,–
O=c1[nH]c(Nc2ccccc2Cl)cc2ccccc12,–,–,136,·
Cc1noc(C)c1NC(=O)N[C@@H]1CC[C@H](CCNC(=O)C2CCC2)O[C@H]1CO,–,·,–,·
C[C@@H]1CN([C@@H](C)CO)C(=O)c2cc(NS(=O)(=O)c3cccs3)ccc2O[C@@H](C)CCCCO[C@@H]1CN(C)Cc1ccc(C(F)(F)F)cc1,–,–,116,·
CC1CC(C)CN(CCCNC(=O)c2ccc3c(c2)NC(=O)C(N2CCCCC2)S3)C1 (configuration not stated),·,–,106.6,–
COc1ccc([C@H]2CC(=O)C=C(c3ccc(F)nc3)C2)cc1OC,–,–,90,·
COc1cccc(-n2nnnc2SCC(=O)NCCc2ccccc2)c1,–,–,102,–
C[C@@H]1CN([C@@H](C)CO)C(=O)Cc2cc(NC(=O)Cc3cn(C)c4ccccc34)ccc2O[C@H]1CN(C)Cc1ccc(Oc2ccccc2)cc1,–,–,76,·
O=C(COc1ccc2ccccc2c1)Nc1nc2ccccc2[nH]1,–,–,–,–
CCn1c(C)c(C(C)=O)c(N2CCCCC2)nc1=S,–,–,79,–
O=C(C[C@H]1CC[C@@H]2[C@H](COC[C@H](O)CN2C(=O)c2cccnc2)O1)Nc1ccc(-c2ccccc2)cc1,–,–,–,·
SMILES,PglD inh,miR122 inh,Statin myotox sup,NSD2 HMT inh
Cc1c(NC(=O)c2ccc([N+](=O)[O-])o2)cccc1-c1nc2ncccc2o1,–,–,107,–
C[C@H](CO)N1C[C@H](C)[C@H](CN(C)Cc2ccc(Cl)c(Cl)c2)Oc2c(NC(=O)Nc3cccc4ccccc34)cccc2C1=O,–,–,–,·
CC(C)(C)C1C/C(=C/c2ccccn2)C(=O)/C(=C/c2ccccn2)C1 (configuration not stated),–,–,116,·
O=C(CSc1nnc(-c2ccco2)n1-c1ccccc1)N1CCOCC1,–,·,–,–
COc1ccc(S(=O)(=O)Nc2ccc3c(c2)C(=O)N([C@@H](C)CO)C[C@H](C)[C@H](CN(C)C(=O)Nc2ccccc2)OCCCC[C@@H](C)O3)cc1,–,120[16.7 µM],·,·
CCOC(=O)c1ccc(N2C(=O)CC(N3CCN(C/C=C/c4ccccc4)CC3)C2=O)cc1 (configuration not stated),–,–,127.1,–
C=CC(C)n1c(Br)nc2c1c(=O)[nH]c(=O)n2C (configuration not stated),·,154,·,–
CN=C1c2ccccc2CN1c1cccc(C(=O)OC)c1,–,–,100,–
CCOc1ccccc1NC(=O)Cn1cnc2c(cnn2-c2ccc(C)c(C)c2)c1=O,–,–,131.7,–
C[C@H](CO)N1C[C@H](C)[C@@H](CN(C)Cc2ccc(Oc3ccccc3)cc2)Oc2c(NC(=O)Nc3cccc4ccccc34)cccc2C1=O,–,–,?,·
COc1ccc(N(C(=O)c2ccco2)S(=O)(=O)c2cc(OC)ccc2OC)cc1,–,–,104,–
Clc1ccc2[nH]cc(-c3nnnn3-c3ccc4ccccc4c3)c2c1,·,212,·,–
CCc1nc2ccc(C(=O)N3CC(C)CC(C)C3)cc2nc1CC (configuration not stated),·,·,·,–
C[C@@H](NC(=O)[C@H]1[C@H](CO)[C@H]2Cn3c(ccc(-c4cccnc4)c3=O)[C@@H]1N2C)c1ccccc1,–,–,–,·
C[C@@H]1CN([C@H](C)CO)C(=O)c2cccc(NC(=O)C3CCCCC3)c2O[C@H]1CN(C)S(C)(=O)=O,–,–,–,·
C[C@H](CO)N1C[C@H](C)[C@@H](CN(C)C(=O)CCCN(C)C)OCCCC[C@H](C)Oc2ccc(NC(=O)Nc3ccc(C(F)(F)F)cc3)cc2C1=O,–,–,90,·
CCOC(=O)N1CCN(C(=O)CNCc2cccs2)CC1,–,–,92.8,–
C[C@@H](NC(=O)[C@@H]1[C@@H](CO)[C@@H]2Cn3c(cccc3=O)[C@@H]2N1S(C)(=O)=O)c1ccccc1,–,·,–,·
Cc1noc(C)c1NC(=O)N(C)C[C@@H]1Oc2ccc(NC(=O)CCC(F)(F)F)cc2C(=O)N([C@H](C)CO)C[C@H]1C,–,–,–,·
COc1ccc(C(=O)NC(C(=O)NCc2ccccn2)C(C)C)cc1 (configuration not stated),–,–,136,–
O=C(NCCOC(=O)c1ccncc1)c1ccccc1,–,–,87,·
COC(=O)NCc1ccc(CNC(=O)OC)cc1,–,·,–,–
Cc1ccccc1S(=O)(=O)NCC[C@H]1CC[C@H](NC(=O)C2CCC2)[C@H](CO)O1,–,·,–,·
C[C@H]1CN([C@@H](C)CO)C(=O)c2cc(NC(=O)Nc3ccccc3)ccc2O[C@H]1CN(C)C(=O)Nc1ccc2c(c1)OCO2,·,–,·,·
O=C(Nc1nnc(SCc2ccc(F)cc2)s1)c1cccnc1Cl,–,–,–,–
SMILES,PglD inh,miR122 inh,Statin myotox sup,NSD2 HMT inh
O=C(Nc1cccc(NC(=O)c2ccccc2F)c1)c1ccccc1,–,–,107,–
COc1ccc([N+](=O)[O-])cc1NC(=O)CCN1CCN(C)CC1,·,·,·,–
COc1ccc(NC(=O)N(C)C[C@@H]2OCCCC[C@@H](C)Oc3ccc(NS(=O)(=O)c4c(C)noc4C)cc3C(=O)N([C@@H](C)CO)C[C@H]2C)cc1,–,–,–,·
C[C@H]1CN([C@@H](C)CO)S(=O)(=O)c2ccc(-c3cccnc3)cc2O[C@H]1CN(C)C(=O)C1CCC1,–,–,–,·
Cc1ccc(C)c(Cn2nnc3c(=O)[nH]c(C4CCCN(C(=O)CC(C)C)C4)nc32)c1 (configuration not stated),–,–,85,–
O=C(Nc1ccc(Cl)c([N+](=O)[O-])c1)C(NCCCO)c1ccccc1 (configuration not stated),–,226,·,–
